Inconclusive results are not listed. The source made the active and inactive calls. Unless noted, cut-off not given; nearly all actives show AC50 up to about 26 µM.

A short description of test [1]: viability loss in pontine glioma line – cell-based, SU-DIPG-XIII, MIPE5.0, CellTiter-Glo, qHTS, dose response (AID 1347064; cut-off not given, nearly all actives have AC50 up to about 23 µM). Particulars: CellTiter-Glo ATP luminescence. On the technique in general: Cellular ATP, detected with luciferase, serves as a proxy for viable cell number.
Test [2] can be described thus: JHH-DIPG-1 glioma cell viability, MIPE5.0 library, CellTiter-Glo luminescence, qHTS (AID 1347067).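 Further: cells exposed to compound for 48 hours before readout.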 The following applies: JHH-DIPG-1 glioma viability, CellTiter-Glo ATP luminescence.
A short description of test [3]: growth inhibition of DIPG cells – cell-based, MIPE5.0 library, qHTS (AID 1347068; cut-off not given, nearly all actives have IC50 up to about 30 µM;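 on IC50: cells exposed to compound for 48 hours before viability readout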). Particulars: SU-DIPG-XXV viability.
The nature of test [4]: viability loss in pontine glioma line – cell-based, SU-DIPG-XXV, MIPE5.0, CellTiter-Glo, qHTS, dose response (AID 1347065).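 Further: cells exposed to compound for 48 hours before ATP readout.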 The following applies: CellTiter-Glo ATP luminescence.
The nature of test [5]: growth inhibition, single agent or in combination, cell-based, chromothripsis tumors, cisplatin or BGB combos (AID 1671449; in the data active means inhibition above about 80%;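 further: cells exposed for 96 hours; 0% = vehicle DMSO and 100% = killing by high DMSO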). Particulars: LFS_MB_P medulloblastoma cells.
The nature of test [6]: growth inhibition, single agent and combos, cell-based, chromothripsis tumors, cisplatin or BGB combos (AID 1671450; in the data active means inhibition above about 80%;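 further: cells exposed to compound for four days; 0% = vehicle DMSO and 100% = cell killing by high DMSO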). The following applies: HDN33 neuroblastoma cells, stronger effect = higher value.
Test [7] in a line: growth inhibition, single agents and combos, ICB984, cell-based, cisplatin or BGB combos, synergistic combos for chromothripsis tumors (AID 1671451; call rule not given here;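 further: cells exposed for 96 hours before readout; 0% = vehicle DMSO and 100% = killing by high DMSO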). Particulars: ICB984 medulloblastoma cells, drug combinations, stronger effect = higher value.
The nature of test [8]: growth inhibition, single agents and combos, LFS_MB_1R, cell-based, cisplatin or BGB combos, synergistic combos for chromothripsis tumors (AID 1671452; in the data active means inhibition above about 80%;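 further: cells exposed for 96 hours before readout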). Particulars: LFS_MB_1R medulloblastoma cells, stronger effect = higher value.
The nature of test [9]: growth inhibition, single agents and combos, HTB85, cell-based, BGB or cisplatin IC20 combos, synergistic combos for chromothripsis tumors (AID 1671453; in the data active means inhibition above about 80%;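 further: cells exposed for 96 hours before readout; 0% = vehicle DMSO and 100% = high DMSO killing control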). Particulars: HTB85 osteosarcoma cells, drug combinations, stronger effect = higher value.
The nature of test [10]: growth inhibition, single agents and combos, CRL2098, cell-based, BGB or cisplatin IC20 combos, synergistic combos for chromothripsis tumors (AID 1671454; in the data active means inhibition above about 80%;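 further: cells exposed for 96 h before readout; 0% = vehicle DMSO and 100% = killing by high DMSO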). Particulars: CRL2098 osteosarcoma cells, drug combinations, stronger effect = higher value.
Test [11] in a line: growth inhibition, single agents and combos, HD-MB03, cell-based, BGB or cisplatin IC20 combos, synergistic combos for chromothripsis tumors (AID 1671455; in the data active means inhibition above about 83%;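 further: 0% = vehicle DMSO and 100% = high DMSO as cytotoxic control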). Particulars: HD-MB03 medulloblastoma cells, stronger effect = higher value.
A short description of test [12]: growth inhibition, single agents and combos, UWB1.289, cell-based, BGB or cisplatin combos, synergistic combos for chromothripsis tumors (AID 1671456; in the data active means inhibition above about 80%;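 further: cells exposed to compound for four days; 0% = vehicle DMSO and 100% = killing by high DMSO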). The following applies: UWB1.289 ovarian carcinoma cells, stronger effect = higher value.
Test [13] is described as follows: growth inhibition, single agents and combos, LFS_MB_2R, cell-based, cisplatin combos, synergistic combos for chromothripsis tumors (AID 1671457; in the data active means inhibition above about 80%;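 further: cells exposed to compound for four days before readout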). Particulars: LFS_MB_2R medulloblastoma cells, stronger effect = higher value.
Test [14] is described as follows: growth inhibition, MDA-MB-436, cell-based, BGB or cisplatin combos, synergistic combos for chromothripsis tumors (AID 1671458; call rule not given here;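 further: cells exposed for 96 hours; 0% = vehicle DMSO and 100% = killing by high DMSO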). The following applies: MDA-MB-436 breast carcinoma growth inhibition, drug combinations, stronger effect = higher value.
The nature of test [15]: UWB1.289_BRCA1 ovarian cancer growth, cell-based, BGB or cisplatin combinations (AID 1671459; in the data active means inhibition above about 80%). The following applies: UWB1.289 BRCA1 ovarian carcinoma, drug combinations, stronger effect = higher value.
Test [16] in a line: drug combination toxicity in non-malignant astrocytes – cell-based, BGB or cisplatin IC20 combos, cytotoxicity control for chromothriptic childhood tumor combination screen (AID 1671460; in the data active means inhibition above about 80%;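 further: cells exposed to compounds for 96 hours before viability readout; 0% = vehicle and 100% = killing control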). Particulars: Human astrocytes, viability inhibition, drug combinations, at 0.5 µM, stronger effect = higher value.
Test [17] is described as follows: BT084 cell growth, single and combined drugs, ICGC_MB145, cisplatin and BGB IC40 combos (AID 1671461; in the data active means inhibition above about 80%;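 further: cells exposed to drugs for 96 hours; 0% = vehicle DMSO and 100% = high DMSO full killing control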). Particulars: BT084 medulloblastoma cells, drug combinations, stronger effect = higher value.
Test [18] is described as follows: RCMB18 cell growth, single agent and combined, cisplatin and BGB IC40 combos (AID 1671462; in the data active means inhibition above about 80%;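 further: cells exposed to compound for four days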). The following applies: RCMB18 medulloblastoma cells, stronger effect = higher value.
Test [19] can be described thus: CRL1545 cell growth, single agent and combined, cisplatin and BGB IC20 combos (AID 1671464; in the data active means inhibition above about 80%;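 further: cells exposed to compound for 96 hours before readout; 0% = vehicle DMSO and 100% = high DMSO killing control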). Particulars: CRL1545 osteosarcoma cells, stronger effect = higher value.
[20] abbreviates: measured here: combination with BGB IC40, at 0.05 µM.
Setting [21] is: measured here: with BGB IC20 combination, at 0.5 µM.
Setting [22] is: measured here: with cisplatin IC20 combination, at 0.5 µM.
[23] abbreviates: measured here: combination with cisplatin, at 0.5 µM.
Setting [24] is: measured here: combination with cisplatin, at 5 µM.

Take `FC(F)(F)c1ccc(CNc2ccc(Cc3c[nH]c4ncc(Cl)cc34)cn2)cn1`: the compound was called inactive in [1], in test [2] and in [3].
On to `C[C@H](Nc1ncnc2nc[nH]c12)c1cc2ccc(F)cc2nc1-c1ccccn1`, for which the compound was classed as inactive in test [1], in test [2] and in [3].
As for `Nc1nccc(-c2c(-c3ccc(F)cc3)ncn2C2CCN(Cc3ccon3)CC2)n1`, the outcome in test [4], in [2] and in test [3] was inactive.
Take `CC1CCC(n2c3cnccc3c3cnc(Nc4ccc5c(n4)CCN(C(=O)CO)C5)nc32)CC1` (stereo unspecified): the call in test [4], in test [2] and in test [3] was inactive.
As to `CCCN(CCC)C(=O)C1=Cc2ccc(-c3ccc(C(=O)N4CCCC4)cc3)cc2N=C(N)C1`, the concentration at half-maximal activity (AC50) (usually the concentration giving half of the maximal activity seen) is 20.9 µM (active) in test [4] and 23.5 µM (active) in test [2]. In addition, in test [3], the result was inactive.
Take `O=C1Nc2nc(-c3c(O)cccc3OCC3CC3)cc([C@@H]3CCCNC3)c2CO1`: the AC50 in test [4] was 18.6 µM (active); in [2] it was 26.3 µM (active). The IC50 – broadly, the concentration at which inhibition is half-maximal – in test [3] is 13.2 µM (active).
Take `C[C@]12CCCN1CC1=NNC(=O)c3cc(F)cc4[nH]c2c1c34`: the AC50 in [4] is 18.6 µM (active). Also, the call in test [2] and in test [3] was inactive. The inhibition (commonly the drop in the measured response relative to a control, in per cent) is -13.4% (inactive) in test [5] (at 0.5 µM, stronger effect = higher value); -16.8% in [5] (measured here: combination with BGB IC20, at 0.005 µM); -28.9% in [5] (measured here: combination with BGB IC40, at 0.005 µM); -3.06% in test [5] (setting [20]); -13.1% in [5] (measured here: combination with cisplatin, at 0.5 µM, stronger effect = higher value); -44.5% in test [5] (measured here: combination with cisplatin, at 5 µM, stronger effect = higher value). Further, the inhibition is 6.78% in test [6] (BGB combo, at 5 µM); 9.23% (inactive) in test [6] (at 0.5 µM); 35.8% in [6] (cisplatin combo, at 5 µM); 6.38% in test [6] (setting [21]); -0.356% in test [6] (setting [22]); 20.9% in test [6] (single agent, at 5 µM). Also, the inhibition in test [7] (BGB IC20 combo, at 0.005 µM) is -2.46%; in [7] (BGB IC40 combo, at 0.005 µM) it was -21.8%; in [7] (BGB IC40 combo, at 0.05 µM), -22.5%; in test [7] (at 0.5 µM) it was -38.3% (inactive); in test [7] (cisplatin combo, at 0.05 µM), -27.3%; in [7] (cisplatin combo, at 0.5 µM) it was -41.3%. In addition, the inhibition is -0.499% in [7] (cisplatin combo, at 5 µM); -4.83% in test [7] (measured here: 5 uM single agent, at 5 µM); -20.6% (inactive) in test [8] (at 0.5 µM); 7.39% in test [8] (setting [20]); -14% in test [8] (setting [23]); 1.25% in [8] (setting [24]). In addition, the inhibition was 2.64% (inactive) in test [9] (at 0.5 µM); -13.5% in test [9] (measured here: with BGB IC20, at 0.5 µM); 4.08% in test [9] (measured here: with BGB IC20, at 5 µM); 10.2% in test [9] (measured here: with cisplatin IC20, at 0.5 µM); 21.1% in [9] (measured here: with cisplatin IC20, at 5 µM); 23.4% in test [9] (single agent, at 5 µM). Further, the inhibition was -35.2% (inactive) in test [10] (at 0.5 µM); 1.29% in test [10] (measured here: combination with BGB at IC20, at 0.5 µM); -26.6% in test [10] (measured here: combination with cisplatin at IC20, at 0.5 µM); -2.5% (inactive) in test [11] (at 0.5 µM); -14.3% in [11] (measured here: combo with BGB at IC20, at 0.5 µM); 6.94% in test [11] (measured here: combo with cisplatin at IC20, at 0.5 µM). For the same compound, the inhibition is -3.02% (inactive) in test [12] (at 0.5 µM); -15.4% in [12] (measured here: inhibition with BGB combination, at 0.05 µM); -2.14% in [12] (measured here: inhibition with cisplatin combination, at 0.05 µM); -20.2% (inactive) in test [13] (at 0.5 µM); -18.1% in test [13] (setting [23]); -24.5% in test [13] (setting [24]). The inhibition is 3.1% (inactive) in test [14] (at 0.5 µM); -13.3% in test [14] (measured here: BGB combination, at 0.5 µM); -31.4% in [14] (measured here: BGB combination, at 5 µM); 5.47% in test [14] (measured here: cisplatin combination, at 0.5 µM); 22.8% in [14] (measured here: cisplatin combination, at 5 µM); -3.19% in [15] (BGB combination, concentration series, at 5 µM). Also, the inhibition was 2.39% (inactive) in test [15] (at 0.5 µM); 5.42% in test [15] (cisplatin combination, concentration series, at 5 µM); 14.9% (inactive) in test [16]; 12% in [16] (measured here: combo with BGB IC20); 13.1% in test [16] (measured here: combo with cisplatin IC20); -23% (inactive) in test [17] (at 0.5 µM). Besides, the inhibition in [17] (cisplatin combination, at 0.5 µM) was -25.6%; in test [17] (cisplatin combination, at 5 µM) it was -25.6%; in test [17] (measured here: BGB IC40 combination 0.05 uM, at 0.05 µM), -29%; in test [17] (single agent, at 5 µM), -12.6%; in test [18] (at 0.5 µM), -18.5% (inactive); in [18] (cisplatin combo, at 5 µM) it was 3.33%. Further, the inhibition in test [18] (measured here: BGB IC40 combination, at 0.05 µM) is -15.1%; in [18] (setting [23]), -6.38%; in [18] (single agent, at 5 µM) it was -28.1%; in test [19] (at 0.5 µM) it was 7.98% (inactive); in [19] (setting [21]) it was -8.07%; in test [19] (setting [22]), 16%. Also, the inhibition in test [19] (single agent, at 0.05 µM) was 13.9%; in test [19] (single agent, at 5 µM) it was 35%.
Consider `COc1ccccc1C(=O)Nc1cc2c(cc1N1CCCCC1)n(C)c(=O)n2C`, for which the AC50 in test [4] is 18.6 µM (active). Also, the compound was called inactive in test [3].
Take `CNC(=O)Cn1cc(-c2ccc3c(c2)C(F)CC32NC(=O)N(CC(=O)N(Cc3ccc(F)cc3)C(C)C(F)(F)F)C2=O)cn1` (stereo unspecified): the call in test [4], in [2] and in test [3] was inactive.
With `CN1CCN(C(=O)c2ccc(-c3ccc4c(C=O)c(O)ccc4c3)s2)CC1`, the AC50 in [4] was 16.6 µM (active). Further, the outcome in test [3] was inactive.

The values above are taken from PubChem BioAssay.
